Activity calls are given as the source filed them. Unless noted, no rule for the calls is given here.

Results on nine compounds are retold here after PubChem BioAssay.

The nature of assay [1]: HepG2 liver cancer cell viability effects, profiling panel, resazurin fluorescence, 24 h, PK04 Diversity Set (AID 1172). The conditions noted are these: higher = more signal. On the technique in general: Alamar Blue is a resazurin reagent that responds to reducing activity.
Assay [2] is described as follows: basal S. cerevisiae growth modulation, no modifier, primary screen, OD600, strain BY4716, 24 h, basal condition (AID 1173). Particulars: OD600, 24 h, higher = more signal, called active from +8 up or from −8 down.
The nature of assay [3]: MM1S myeloma cell viability, profiling panel, resazurin fluorescence, basal, 24 h, PK04 Diversity Set (AID 1174).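 Also: MM1S multiple myeloma cell line.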 The conditions noted are these: higher = more signal, called active from +8 up or from −8 down.
Assay [4] has as its target Dihydroorotate dehydrogenase (quinone), mitochondrial (Plasmodium falciparum (isolate 3D7)) (UniProt Q08210). The experiment in a line: PfDHODH enzyme inhibitors, primary screen, biochemical, C-terminal His tag, absorbance 600 nm (AID 1175).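 Also: recombinant parasite enzyme with a five histidine tag at its C terminus.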 Particulars: DCIP absorbance 600 nm, higher = more signal, called active from +8 up or from −8 down.
A short description of assay [5]: P. aeruginosa biofilm formation inhibitors, primary screen, strain PAO1, LB-PBS medium, absorbance 600 nm (AID 1176). Particulars: P. aeruginosa PAO1 growth/biofilm, A600, 12 h; higher = more signal.
A short description of assay [6]: S. cerevisiae RM11-1a growth modifiers, primary screen, strain RM11-1a, OD600, basal, 24 h (AID 1177).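 Also: cultures grown under basal conditions with no added stressor.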 Particulars: OD600, 24 h, higher = more signal, called active from +8 up or from −8 down.
The nature of assay [7]: E. coli acrAB mutant growth effects, primary screen, E. coli filamentation inducers, strain DRC39, OD650, 24 h (AID 1178).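 Also: growth measured as culture turbidity by optical density at 650 nm.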 The conditions noted are these: higher = more signal, called active from +8 up or from −8 down.
A short description of assay [8]: E. coli acrAB mutant growth effects, primary screen, E. coli filamentation inducers, strain DRC39, OD650, 48 h (AID 1179).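 Also: screen aims at cell division blockers that make cells filament.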 Particulars: E. coli DRC39 delta-acrAB growth, higher = more signal, called active from +8 up or from −8 down.
Assay [9] is described as follows: RPMI8226 myeloma cell viability, profiling panel, resazurin fluorescence, basal, 24 h, PK04 Diversity Set (AID 1180).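 Also: RPMI8826 multiple myeloma cell line at 5000 cells per well.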 Particulars: higher = more signal.
Assay [10] concerns the target E3 ubiquitin-protein ligase XIAP (Homo sapiens) (UniProt P98170). In words: XIAP binders, primary screen, biophysical, small-molecule microarray, fluorescence 635 nm (AID 1181).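 Also: score merges 667 nm emission and signal to noise over triplicate slides.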 Particulars: small-molecule microarray binding, higher = more signal.
The test system of assay [11] is XIP peptide (Xip251-270) binding. The experiment in a line: small-molecule binders of XIP peptide, primary screen, biochemical, small-molecule microarray, fluorescence 635/667 nm, 0.1 µg/mL protein (AID 1182). The conditions noted are these: fluorescent protein binding, 635 nm, higher = more signal, called active from +8 up or from −8 down.
A further assay deals with XIP peptide (Xip251-270). In words: small-molecule binders of XIP peptide, primary screen, biochemical, small-molecule microarray, fluorescence 635/667 nm, 0.5 µg/mL protein (AID 1183). The conditions noted are these: small-molecule microarray binding, fluorescence 635 nm; higher = more signal.
Assay [12] can be described thus: Plasmodium falciparum growth inhibition, primary screen, strain 3D7, DAPI fluorescence, 100 nL (AID 1184).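 Also: parasites grown inside human red blood cells in medium with human serum.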 Particulars: P. falciparum 3D7 growth, 3 d, higher = more signal.
For assay [13], the target named is Homeobox protein Hox-A13 (Mus musculus) (UniProt Q62424). In words: inhibitors of HoxA13-DNA binding, primary screen, biochemical, fluorescence polarization, labeled oligonucleotide (AID 1185). The conditions noted are these: 15 min, higher = more signal, called active from +8 up or from −8 down. For orientation: Polarisation of emitted light reports the rotation of a fluorescent probe.
Homeobox protein Hox-A13 (Mus musculus), sequence (Q62424 whole entry, looked up): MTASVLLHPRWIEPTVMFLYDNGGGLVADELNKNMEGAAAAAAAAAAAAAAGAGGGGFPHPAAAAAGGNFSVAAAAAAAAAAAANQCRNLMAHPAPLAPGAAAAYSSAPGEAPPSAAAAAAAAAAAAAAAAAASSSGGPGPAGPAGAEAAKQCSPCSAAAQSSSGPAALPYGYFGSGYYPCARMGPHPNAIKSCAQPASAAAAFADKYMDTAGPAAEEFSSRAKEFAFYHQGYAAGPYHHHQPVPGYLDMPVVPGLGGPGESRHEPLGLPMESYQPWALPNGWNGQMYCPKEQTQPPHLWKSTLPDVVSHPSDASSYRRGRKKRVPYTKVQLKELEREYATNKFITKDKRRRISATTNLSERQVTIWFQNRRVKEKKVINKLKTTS

The nature of assay [14]: inhibitors of hydroxyurea-induced Chk1 phosphorylation, primary screen, imaging, HeLa, phospho-Chk1 antibody, percent positive cells (AID 1186). Particulars: hydroxyurea-induced phospho-Chk1 immunofluorescence imaging, higher = more signal.
Assay [15] can be described thus: inhibitors of hydroxyurea-induced Chk1 phosphorylation, primary screen, imaging, HeLa, phospho-Chk1 nuclear intensity (AID 1187). The conditions noted are these: hydroxyurea-induced phospho-Chk1 immunofluorescence imaging, higher = more signal.

Dihydroorotate dehydrogenase (quinone), mitochondrial (Plasmodium falciparum (isolate 3D7)), sequence (Q08210 whole entry, looked up): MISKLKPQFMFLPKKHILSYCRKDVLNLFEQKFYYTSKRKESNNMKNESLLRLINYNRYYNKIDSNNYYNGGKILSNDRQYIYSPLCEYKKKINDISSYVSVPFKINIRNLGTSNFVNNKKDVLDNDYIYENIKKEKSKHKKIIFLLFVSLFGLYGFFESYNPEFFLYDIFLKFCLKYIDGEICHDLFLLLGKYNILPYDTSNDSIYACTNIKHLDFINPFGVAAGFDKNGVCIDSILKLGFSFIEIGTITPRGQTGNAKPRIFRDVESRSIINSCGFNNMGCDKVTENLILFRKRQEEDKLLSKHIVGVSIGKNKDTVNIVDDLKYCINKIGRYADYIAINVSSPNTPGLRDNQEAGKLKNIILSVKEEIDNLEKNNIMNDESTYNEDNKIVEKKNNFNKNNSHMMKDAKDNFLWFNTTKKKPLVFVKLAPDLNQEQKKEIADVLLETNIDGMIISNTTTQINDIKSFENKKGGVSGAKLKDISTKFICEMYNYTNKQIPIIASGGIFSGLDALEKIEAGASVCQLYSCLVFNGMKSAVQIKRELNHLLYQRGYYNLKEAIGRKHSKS
E3 ubiquitin-protein ligase XIAP (Homo sapiens), sequence (P98170 whole entry, looked up): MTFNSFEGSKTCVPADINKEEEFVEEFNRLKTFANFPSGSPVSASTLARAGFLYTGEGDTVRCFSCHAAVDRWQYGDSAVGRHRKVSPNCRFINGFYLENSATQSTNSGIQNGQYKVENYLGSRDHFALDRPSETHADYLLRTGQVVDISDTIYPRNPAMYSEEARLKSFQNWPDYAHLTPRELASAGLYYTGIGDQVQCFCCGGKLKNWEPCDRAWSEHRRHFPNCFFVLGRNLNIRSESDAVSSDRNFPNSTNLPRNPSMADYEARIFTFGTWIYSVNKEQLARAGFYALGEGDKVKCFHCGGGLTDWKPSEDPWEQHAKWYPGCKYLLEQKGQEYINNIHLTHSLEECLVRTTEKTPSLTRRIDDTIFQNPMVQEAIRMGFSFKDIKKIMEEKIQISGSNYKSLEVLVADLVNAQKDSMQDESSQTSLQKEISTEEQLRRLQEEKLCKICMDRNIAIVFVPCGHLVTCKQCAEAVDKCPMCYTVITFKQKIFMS

Turning to `COCCOC(=O)N1C(=O)[C@@]2(c3cc(C#CCNC(N)=O)ccc31)[C@H](c1ccc(OCCO)cc1)N1[C@H](c3ccccc3)[C@H](c3ccccc3)OC(=O)[C@H]1[C@@H]2C(=O)N1CCN(c2ncccn2)CC1`, the z-score was 0.26 in assay [1]; 1.51 (inactive) in [2]; -0.0528 (inactive) in assay [3]; 2.5 (inactive) in assay [5]; 2.05 (inactive) in [6]; -0.157 (inactive) in assay [7]. For the same compound, the z-score in assay [8] is -0.327 (inactive); in assay [9], 0.0246; in assay [12], -1.91; in assay [13], 0.513 (inactive); in assay [14] it was -0.117 (inactive); in [15], -0.434 (inactive). The composite z-score in assay [4] is -0.239 (inactive); in assay [10] it was 0.1; in [11], -0.299 (inactive); in the assay on XIP peptide (Xip251-270), 0.245.
In the case of `O=C(O)[C@]1(CCS(=O)(=O)c2ccccc2)N=C(c2ccc(OCCCO)cc2)O[C@@H]1c1ccccc1`, the z-score was 0.93 in assay [1]; -0.334 (inactive) in assay [2]; 0.716 (inactive) in assay [3]; -1.3 (inactive) in assay [5]; -0.707 (inactive) in assay [6]; 1.92 (inactive) in [7]. Also, the z-score in assay [8] is 0.815 (inactive); in assay [9], 0.314; in assay [12], -0.212; in [13], -4.32 (inactive); in [14], -0.178 (inactive); in assay [15] it was 0.06 (inactive). Moreover, the composite z-score in assay [4] was -0.295 (inactive); in assay [10], -0.0988; in [11] it was 0.744 (inactive); in the assay on XIP peptide (Xip251-270), -0.374.
For `CC(C)CN1C(=O)[C@@]2(Cc3ccccc31)c1ccccc1C(=O)N(Cc1ccccc1)[C@H]2c1ccc(CO)cc1`, the z-score in assay [1] was -0.436; in [2], 0.145 (inactive); in [3], -0.765 (inactive); in assay [5] it was 0.745 (inactive); in assay [6], -0.286 (inactive); in assay [7], 0.109 (inactive). In addition, the z-score is -0.663 (inactive) in [8]; -0.904 in [9]; -0.435 in assay [12]; -1.07 (inactive) in assay [13]; -0.0605 (inactive) in assay [14]; -0.197 (inactive) in assay [15]. The composite z-score was -2.4 (inactive) in assay [4], -0.25 in assay [10], 2.02 (inactive) in assay [11] and -0.526 in the assay on XIP peptide (Xip251-270).
Consider `[N-]=[N+]=NCc1ccccc1[C@H]1OC(c2ccc(OCCCO)cc2)=N[C@@]1(Cc1ccccc1N=[N+]=[N-])C(=O)NCCN1CCOCC1`, for which the z-score is -0.634 in assay [1]; -1.11 (inactive) in assay [2]; -1.22 (inactive) in [3]; 0.591 (inactive) in assay [5]; 1.41 (inactive) in assay [6]; -0.0057 (inactive) in [7]. Further, the z-score is -0.357 (inactive) in [8]; -1.17 in assay [9]; -2.21 in [12]; -3.06 (inactive) in [13]; 0.0262 (inactive) in assay [14]; -0.0057 (inactive) in [15]. Also, the composite z-score in assay [4] was 1.15 (inactive); in assay [10], -0.0414; in [11], 0.175 (inactive); in the assay on XIP peptide (Xip251-270), 0.795.
As for `CC(C)C(CO)N1C(=O)[C@@H]2[C@H]3C(=O)OCC=C[C@H]3OC23C=CCN(CCN2CCOCC2)C(=O)[C@@H]13` (some centres undefined), the z-score was -0.173 in assay [1]; 0.306 (inactive) in assay [2]; -0.505 (inactive) in assay [3]; -0.814 (inactive) in assay [5]; 1.21 (inactive) in [6]; -0.934 (inactive) in assay [7]. Further, the z-score in [8] is -1.06 (inactive); in assay [9] it was -0.371; in assay [12], -0.0296; in assay [13], -4.54 (inactive); in assay [14] it was 0.318 (inactive); in assay [15] it was 0.436 (inactive). The composite z-score in assay [4] is 0.395 (inactive); in assay [10], -0.518; in assay [11] it was 0.708 (inactive); in the assay on XIP peptide (Xip251-270) it was 0.3.
For the compound `CCOC(=O)C[C@H]1[C@H](OC(=O)c2cc3ccccc3oc2=O)[C@@H](NC(=O)c2ccc3ccccc3n2)c2cc(OCCCO)ccc2N1C(=O)c1ccc2ccccc2n1`, the z-score in assay [1] is 0.165; in [2], -0.535 (inactive); in assay [3], 0.35 (inactive); in assay [5] it was -0.766 (inactive); in assay [6], -0.361 (inactive); in assay [7], 1.72 (inactive). Further, the z-score in [8] was 0.627 (inactive); in [9], -0.594; in assay [12] it was -1.15; in assay [13] it was -1.29 (inactive); in [14], -0.443 (inactive); in assay [15], -0.134 (inactive). Moreover, the composite z-score was 0.315 (inactive) in [4], 0.035 in [10], -0.276 (inactive) in assay [11] and 0.484 with XIP peptide (Xip251-270).
Regarding `O=C(C=C(CC(O)c1cccc(Cl)c1)OCCF)OCCF` (centres undefined), the z-score in assay [1] was -0.0453; in assay [2], -1.47 (inactive); in [3], 0.0592 (inactive); in assay [5] it was -0.777 (inactive); in [6], -1.33 (inactive); in assay [7] it was -0.0441 (inactive). The z-score in assay [8] is 1.04 (inactive); in assay [9], 0.335; in assay [12], 0.186; in [13], -1.34 (inactive); in assay [14], -0.608 (inactive); in [15] it was -0.48 (inactive). For the same compound, the composite z-score in assay [4] is -2.48 (inactive); in [10], 0.237; in [11], 0.0562 (inactive); in the assay with XIP peptide (Xip251-270), -1.21.
With `COc1ccc(C(=O)Nc2ccc3c(c2)[C@]2(O[C@@H](CCO)[C@H]([Si](C)(C)c4ccc(OC)cc4)[C@H]2C)C(=O)N3Cc2ccccc2)cc1`, the z-score in assay [1] is -1.9; in assay [2], -2.35 (inactive); in [3], -7.18 (inactive); in assay [5] it was 1.55 (inactive); in assay [6], 2.47 (inactive); in [7] it was 0.799 (inactive). For the same compound, the z-score in assay [8] was -0.167 (inactive); in assay [9], -2.51; in assay [12] it was -2.88; in assay [13], -1.01 (inactive); in assay [14], -0.583 (inactive); in assay [15] it was -0.644 (inactive). The composite z-score in assay [4] was -0.454 (inactive); in [10], -0.165; in [11] it was 0.439 (inactive); in the assay on XIP peptide (Xip251-270), 0.45.
For the compound `CC(C)N1C(=O)c2ccccc2[C@](C)(C(=O)O)[C@@H]1c1ccc(CO)cc1`, the z-score is 0.536 in assay [1]; -0.942 (inactive) in assay [2]; -0.0713 (inactive) in [3]; 0.332 (inactive) in assay [5]; 0.595 (inactive) in assay [6]; 0.0212 (inactive) in [7]. Also, the z-score in [8] is 0.421 (inactive); in [9], 0.125; in assay [12] it was 0.859; in assay [13], -1.63 (inactive); in assay [14], 0.113 (inactive); in [15] it was 0.318 (inactive). Moreover, the composite z-score in [4] was -0.218 (inactive); in assay [10], 0.0767; in assay [11], 0.202 (inactive); with XIP peptide (Xip251-270), 0.0967.
